Measurements as given in the supplement of paper PMC11732987, “Enantioselective OTUD7B fragment discovery through chemoproteomics screening and high-throughput optimisation” (Communications Chemistry, 2025).

Legend:
Experiment in all cases: log2 ratio of Biotin-Ahx-Ub-VS probe labelling (fragment/DMSO); higher = less target engagement (more negative = stronger competition), active = hit call of the paper (q ≤ 0.05, log2 ratio ≤ -1)
Settings in all cases: compound concentration: 200 uM; treatment time: 3 h
USP16 = USP16 (UniProt Q9Y5T5)
Chain of USP16 (Q9Y5T5 whole entry, looked up, the tested form may be a part): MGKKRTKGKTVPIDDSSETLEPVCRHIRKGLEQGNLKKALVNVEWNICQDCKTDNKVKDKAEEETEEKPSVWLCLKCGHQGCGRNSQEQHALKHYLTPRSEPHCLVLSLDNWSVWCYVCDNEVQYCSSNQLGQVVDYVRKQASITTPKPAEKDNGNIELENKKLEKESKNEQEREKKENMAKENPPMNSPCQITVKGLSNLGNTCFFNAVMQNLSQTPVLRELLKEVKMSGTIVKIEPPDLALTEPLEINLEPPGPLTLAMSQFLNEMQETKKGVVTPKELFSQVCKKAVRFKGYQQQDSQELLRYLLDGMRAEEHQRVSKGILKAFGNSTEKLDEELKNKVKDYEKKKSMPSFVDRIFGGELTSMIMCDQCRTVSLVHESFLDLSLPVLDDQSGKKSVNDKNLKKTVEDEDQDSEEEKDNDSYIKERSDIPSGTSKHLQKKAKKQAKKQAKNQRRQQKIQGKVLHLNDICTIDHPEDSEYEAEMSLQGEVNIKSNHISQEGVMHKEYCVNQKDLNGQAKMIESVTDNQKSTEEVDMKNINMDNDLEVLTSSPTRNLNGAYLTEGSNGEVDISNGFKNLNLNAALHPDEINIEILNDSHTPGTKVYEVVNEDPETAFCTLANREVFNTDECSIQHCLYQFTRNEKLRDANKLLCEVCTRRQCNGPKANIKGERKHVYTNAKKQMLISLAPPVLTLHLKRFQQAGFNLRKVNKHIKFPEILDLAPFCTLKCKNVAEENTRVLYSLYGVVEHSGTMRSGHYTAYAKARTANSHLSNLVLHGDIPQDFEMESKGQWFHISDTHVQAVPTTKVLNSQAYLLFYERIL
How it was run: (§1)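 HEK293T lysate, 495 µg per sample in Tris/CHAPS/IGEPAL buffer with protease inhibitors, was treated in triplicate with fragment at 200 µM or vehicle for 3 h and then with Biotin-Ahx-Ub-VS at 0.5 µM final for 1 h. Labelled DUBs were NeutrAvidin-enriched, digested with LysC and trypsin, and run by diaPASEF LC-MS/MS. Spectronaut label-free quantities were global-median-normalised, and values are average log2 fragment/vehicle ratios by unpaired t-test on proteins with ≥2 unique peptides.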

USP19 = biological target: T1, USP19 (UniProt O94966)
T1 sequence (whole entry): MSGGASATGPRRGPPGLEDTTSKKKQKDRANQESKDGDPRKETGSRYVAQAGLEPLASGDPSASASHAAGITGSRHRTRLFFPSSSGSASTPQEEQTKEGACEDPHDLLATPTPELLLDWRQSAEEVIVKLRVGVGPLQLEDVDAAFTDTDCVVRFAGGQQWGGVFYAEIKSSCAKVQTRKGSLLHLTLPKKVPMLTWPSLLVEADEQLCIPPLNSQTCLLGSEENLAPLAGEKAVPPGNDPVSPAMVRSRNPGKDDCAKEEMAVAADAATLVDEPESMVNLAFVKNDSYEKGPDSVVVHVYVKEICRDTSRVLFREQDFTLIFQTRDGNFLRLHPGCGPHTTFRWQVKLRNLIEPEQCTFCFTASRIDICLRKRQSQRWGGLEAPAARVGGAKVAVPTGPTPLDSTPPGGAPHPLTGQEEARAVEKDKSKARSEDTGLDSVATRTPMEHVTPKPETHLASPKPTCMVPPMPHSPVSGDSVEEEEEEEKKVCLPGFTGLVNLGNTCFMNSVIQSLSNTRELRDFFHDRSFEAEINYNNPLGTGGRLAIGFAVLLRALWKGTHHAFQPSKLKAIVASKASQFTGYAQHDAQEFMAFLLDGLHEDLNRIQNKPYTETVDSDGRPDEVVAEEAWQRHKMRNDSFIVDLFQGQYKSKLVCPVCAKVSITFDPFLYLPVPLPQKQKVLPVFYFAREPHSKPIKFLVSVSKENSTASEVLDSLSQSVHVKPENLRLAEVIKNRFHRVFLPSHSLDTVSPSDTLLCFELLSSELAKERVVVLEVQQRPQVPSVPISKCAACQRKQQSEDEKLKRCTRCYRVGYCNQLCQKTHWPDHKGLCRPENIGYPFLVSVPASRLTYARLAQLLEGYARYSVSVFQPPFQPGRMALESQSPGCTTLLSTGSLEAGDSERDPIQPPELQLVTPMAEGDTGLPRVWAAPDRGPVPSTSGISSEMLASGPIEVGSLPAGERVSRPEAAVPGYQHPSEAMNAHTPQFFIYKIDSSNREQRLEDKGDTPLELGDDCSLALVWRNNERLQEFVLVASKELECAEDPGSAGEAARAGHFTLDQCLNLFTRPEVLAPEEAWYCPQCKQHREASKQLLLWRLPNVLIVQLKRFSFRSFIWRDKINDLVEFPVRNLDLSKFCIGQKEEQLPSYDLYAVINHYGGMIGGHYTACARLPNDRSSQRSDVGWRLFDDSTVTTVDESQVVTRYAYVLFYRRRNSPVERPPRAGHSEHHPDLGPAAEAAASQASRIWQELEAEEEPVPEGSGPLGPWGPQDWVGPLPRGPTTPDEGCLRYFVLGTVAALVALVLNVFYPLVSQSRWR
How it was run: as §1

USP24 = USP24 (UniProt Q9UPU5)
Chain of USP24 (Q9UPU5 whole entry): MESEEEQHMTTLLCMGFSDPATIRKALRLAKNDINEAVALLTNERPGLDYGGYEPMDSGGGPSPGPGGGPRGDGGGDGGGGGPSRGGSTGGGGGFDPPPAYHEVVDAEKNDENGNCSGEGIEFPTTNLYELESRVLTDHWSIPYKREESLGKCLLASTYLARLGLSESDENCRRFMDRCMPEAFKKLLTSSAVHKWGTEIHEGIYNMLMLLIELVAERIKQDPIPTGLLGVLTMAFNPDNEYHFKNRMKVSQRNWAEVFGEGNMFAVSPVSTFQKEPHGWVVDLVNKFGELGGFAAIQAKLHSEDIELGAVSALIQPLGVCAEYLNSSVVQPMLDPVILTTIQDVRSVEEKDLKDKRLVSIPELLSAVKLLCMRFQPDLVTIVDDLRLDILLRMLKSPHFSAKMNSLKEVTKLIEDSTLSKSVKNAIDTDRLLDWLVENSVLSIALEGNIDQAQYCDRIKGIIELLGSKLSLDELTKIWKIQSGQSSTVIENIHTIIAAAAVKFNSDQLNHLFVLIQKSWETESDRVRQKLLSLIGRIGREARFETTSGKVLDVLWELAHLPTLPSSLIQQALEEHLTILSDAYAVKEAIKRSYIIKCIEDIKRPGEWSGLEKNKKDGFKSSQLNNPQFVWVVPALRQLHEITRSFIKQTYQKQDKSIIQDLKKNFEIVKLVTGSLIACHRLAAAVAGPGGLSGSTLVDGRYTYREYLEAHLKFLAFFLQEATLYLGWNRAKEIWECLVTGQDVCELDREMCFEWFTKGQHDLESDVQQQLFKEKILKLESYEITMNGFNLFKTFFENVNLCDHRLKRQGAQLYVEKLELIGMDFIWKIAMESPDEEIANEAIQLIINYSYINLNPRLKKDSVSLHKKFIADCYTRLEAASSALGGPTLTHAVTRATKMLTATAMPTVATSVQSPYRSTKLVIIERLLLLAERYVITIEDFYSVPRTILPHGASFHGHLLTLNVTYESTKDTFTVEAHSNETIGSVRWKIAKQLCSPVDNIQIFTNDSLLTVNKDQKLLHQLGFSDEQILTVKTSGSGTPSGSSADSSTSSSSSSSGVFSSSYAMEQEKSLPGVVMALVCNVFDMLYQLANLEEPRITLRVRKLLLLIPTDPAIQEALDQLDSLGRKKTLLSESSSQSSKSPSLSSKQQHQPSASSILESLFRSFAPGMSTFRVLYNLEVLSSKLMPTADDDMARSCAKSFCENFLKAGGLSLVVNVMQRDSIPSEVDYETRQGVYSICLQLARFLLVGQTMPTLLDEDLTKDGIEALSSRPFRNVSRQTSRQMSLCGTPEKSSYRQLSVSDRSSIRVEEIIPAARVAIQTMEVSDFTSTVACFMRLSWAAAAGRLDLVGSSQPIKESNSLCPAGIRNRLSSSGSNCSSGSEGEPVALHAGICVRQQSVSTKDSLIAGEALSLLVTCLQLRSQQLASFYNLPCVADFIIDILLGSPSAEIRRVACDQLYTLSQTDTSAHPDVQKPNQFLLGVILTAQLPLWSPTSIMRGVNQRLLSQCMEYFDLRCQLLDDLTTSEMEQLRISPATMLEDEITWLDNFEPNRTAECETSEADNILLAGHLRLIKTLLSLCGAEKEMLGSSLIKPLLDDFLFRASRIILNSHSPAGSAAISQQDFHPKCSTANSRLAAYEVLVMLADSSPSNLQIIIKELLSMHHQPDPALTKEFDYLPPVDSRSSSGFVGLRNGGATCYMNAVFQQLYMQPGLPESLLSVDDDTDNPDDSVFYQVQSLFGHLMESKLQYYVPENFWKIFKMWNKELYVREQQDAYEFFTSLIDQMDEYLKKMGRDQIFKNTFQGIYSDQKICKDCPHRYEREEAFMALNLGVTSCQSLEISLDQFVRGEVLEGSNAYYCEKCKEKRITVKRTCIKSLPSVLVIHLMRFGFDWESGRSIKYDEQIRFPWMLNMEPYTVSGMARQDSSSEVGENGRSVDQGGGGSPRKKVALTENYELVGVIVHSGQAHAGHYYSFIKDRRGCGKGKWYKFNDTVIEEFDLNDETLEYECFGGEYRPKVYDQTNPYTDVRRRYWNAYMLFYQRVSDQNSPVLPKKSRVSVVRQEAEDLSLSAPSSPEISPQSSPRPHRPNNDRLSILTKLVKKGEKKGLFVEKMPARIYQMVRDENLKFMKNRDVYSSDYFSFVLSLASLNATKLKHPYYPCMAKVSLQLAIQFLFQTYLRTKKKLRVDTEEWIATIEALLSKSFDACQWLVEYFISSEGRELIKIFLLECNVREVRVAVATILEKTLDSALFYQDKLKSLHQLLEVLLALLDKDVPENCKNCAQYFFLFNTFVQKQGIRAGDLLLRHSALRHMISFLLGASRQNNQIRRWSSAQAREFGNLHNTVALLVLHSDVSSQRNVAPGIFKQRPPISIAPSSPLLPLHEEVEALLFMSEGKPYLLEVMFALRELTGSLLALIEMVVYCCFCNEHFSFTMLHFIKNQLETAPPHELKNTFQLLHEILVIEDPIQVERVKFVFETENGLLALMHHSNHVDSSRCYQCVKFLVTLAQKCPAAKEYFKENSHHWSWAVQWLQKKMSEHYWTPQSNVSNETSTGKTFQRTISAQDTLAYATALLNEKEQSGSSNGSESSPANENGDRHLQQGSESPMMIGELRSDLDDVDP
How it was run: as §1

USP25 = biological target: T2, USP25 (UniProt Q9UHP3)
T2 sequence (whole entry): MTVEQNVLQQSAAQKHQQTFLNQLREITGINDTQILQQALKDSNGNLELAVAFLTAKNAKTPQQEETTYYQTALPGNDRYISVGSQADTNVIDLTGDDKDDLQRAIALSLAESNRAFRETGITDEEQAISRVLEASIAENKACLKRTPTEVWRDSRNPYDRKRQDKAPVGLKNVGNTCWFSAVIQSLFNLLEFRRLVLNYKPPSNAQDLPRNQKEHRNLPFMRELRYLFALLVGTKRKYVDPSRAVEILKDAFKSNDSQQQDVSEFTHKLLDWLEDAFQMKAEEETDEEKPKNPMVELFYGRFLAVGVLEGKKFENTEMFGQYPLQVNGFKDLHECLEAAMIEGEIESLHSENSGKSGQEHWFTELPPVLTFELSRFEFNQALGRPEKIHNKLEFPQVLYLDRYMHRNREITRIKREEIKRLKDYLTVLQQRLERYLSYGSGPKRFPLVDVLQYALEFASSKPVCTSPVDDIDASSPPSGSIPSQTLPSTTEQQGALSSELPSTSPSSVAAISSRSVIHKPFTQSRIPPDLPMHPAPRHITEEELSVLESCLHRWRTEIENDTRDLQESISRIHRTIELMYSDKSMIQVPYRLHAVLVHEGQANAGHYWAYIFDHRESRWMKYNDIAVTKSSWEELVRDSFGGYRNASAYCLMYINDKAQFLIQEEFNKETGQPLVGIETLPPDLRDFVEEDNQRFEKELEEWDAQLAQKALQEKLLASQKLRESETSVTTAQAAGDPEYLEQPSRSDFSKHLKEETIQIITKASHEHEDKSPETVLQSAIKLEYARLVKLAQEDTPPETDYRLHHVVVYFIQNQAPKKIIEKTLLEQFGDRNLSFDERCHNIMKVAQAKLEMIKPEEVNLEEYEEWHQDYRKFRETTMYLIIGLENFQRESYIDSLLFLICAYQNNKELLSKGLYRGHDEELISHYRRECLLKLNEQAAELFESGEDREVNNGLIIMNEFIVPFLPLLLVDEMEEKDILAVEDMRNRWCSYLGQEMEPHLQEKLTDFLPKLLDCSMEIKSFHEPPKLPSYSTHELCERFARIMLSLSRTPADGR
How it was run: as §1

USP28 = biological target: T3, USP28 (UniProt Q96RU2)
T3 sequence (whole entry): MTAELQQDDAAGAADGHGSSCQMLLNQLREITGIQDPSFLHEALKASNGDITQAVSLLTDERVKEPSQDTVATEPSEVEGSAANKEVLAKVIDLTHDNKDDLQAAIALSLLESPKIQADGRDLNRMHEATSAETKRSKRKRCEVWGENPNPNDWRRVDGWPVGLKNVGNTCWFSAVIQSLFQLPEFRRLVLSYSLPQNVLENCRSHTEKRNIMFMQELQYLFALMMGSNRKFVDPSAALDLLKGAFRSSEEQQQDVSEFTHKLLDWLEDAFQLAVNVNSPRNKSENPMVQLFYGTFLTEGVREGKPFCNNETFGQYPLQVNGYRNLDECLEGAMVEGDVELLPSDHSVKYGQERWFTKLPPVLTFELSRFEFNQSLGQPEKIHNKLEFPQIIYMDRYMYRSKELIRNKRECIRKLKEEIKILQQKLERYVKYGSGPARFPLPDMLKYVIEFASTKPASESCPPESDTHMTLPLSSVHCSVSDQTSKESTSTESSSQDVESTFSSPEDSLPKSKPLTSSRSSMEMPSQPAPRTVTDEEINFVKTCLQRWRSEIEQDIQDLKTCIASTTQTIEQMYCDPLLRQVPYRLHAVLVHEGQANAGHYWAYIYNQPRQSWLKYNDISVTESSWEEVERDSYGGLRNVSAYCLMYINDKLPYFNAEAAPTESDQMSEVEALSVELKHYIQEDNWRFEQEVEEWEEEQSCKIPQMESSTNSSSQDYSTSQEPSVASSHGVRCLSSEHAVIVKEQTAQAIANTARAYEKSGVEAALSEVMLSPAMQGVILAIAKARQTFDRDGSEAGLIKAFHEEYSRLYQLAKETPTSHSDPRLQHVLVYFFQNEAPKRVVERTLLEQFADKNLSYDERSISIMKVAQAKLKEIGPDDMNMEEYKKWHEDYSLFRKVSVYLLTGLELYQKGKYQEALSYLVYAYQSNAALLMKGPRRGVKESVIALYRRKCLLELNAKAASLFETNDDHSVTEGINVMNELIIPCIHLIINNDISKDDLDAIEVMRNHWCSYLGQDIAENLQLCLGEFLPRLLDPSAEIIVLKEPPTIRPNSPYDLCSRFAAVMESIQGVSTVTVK
How it was run: as §1

Measured: log2 ratio of Biotin-Ahx-Ub-VS probe labelling

O=C(CCl)NCc1ccc(N2CCOCC2)nc1
inactive: USP16 -0.342 | USP19 -0.163 | USP24 -0.312 | USP25 -0.432 | USP28 -0.485
